Where “and” joins values, the source holds several entries; their conditions need not be identical. Equal values may be shown once. Hit rate of the full screen: of about 360,000 compounds, about 4,200 (1.2%) were called active. Shown is part of a subset that was picked to be rich in actives. A number with no mark means an inactive call.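 The calls were made as follows: active = mean replicate inhibition at least 60% with every replicate also reaching 60%; inconclusive = only one of the two criteria is met; inactive = mean below 60% and not all replicates reaching 60%.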
assay: PAX8 transcriptional activity inhibition in RMG-I – RMG-I cells, luciferase, single concentration, primary screen (AID 652154); details: RMG-I TPO-luciferase reporter, SteadyGlo, 24 h; at 12.6 µM; stronger effect = higher value;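 also: luciferase light reporting Pax8 driven TPO promoter activity; plate controls were median of neutral control wells for no effect and mitoxantrone controls for full effect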

Row | Structure (SMILES) | inhibition
1 | CN(C)C(=O)c1cccc(-c2ccc([C@H]3[C@H](CO)N4C(=O)CN(C(=O)C5CCCCC5)C[C@@H]34)cc2)c1 | -1.57%
2 | C=CCC[C@@H](Cc1ccc(F)cc1)C(=O)OC[C@H](Cc1c[nH]c2ccccc12)NC(=O)[C@@H](CC=C)CC(=O)N(CCO)Cc1ccccc1 | 75.3% (active)
3 | CCN1/C(=C\c2ccc3ccccc3[n+]2CC)Sc2cc(C)ccc21 | 93.7% (active)
4 | COCC(=O)Nc1ccc2c(c1)C(=O)N(C)C[C@@H](OC)[C@H](C)CN(C(=O)c1ccccn1)[C@@H](C)CO2 | 2.92%
5 | COc1cccc(-n2c(=S)[nH]c3c(oc4ccccc43)c2=O)c1 | 3.59%
6 | CS(=O)(=O)N1CCc2cc(C(=O)Nc3ccccc3)ccc21 | -94%
7 | Cc1ccc(S(=O)(=O)Nc2ccc3c(c2)C(=O)N([C@H](C)CO)C[C@@H](C)[C@H](CN(C)S(=O)(=O)c2ccc(C)cc2)OCCCC[C@@H](C)O3)cc1 | 71.3% (active)
8 | C[C@@H]1CCCCO[C@H](CN(C)CC2CCCCC2)[C@H](C)CN([C@H](C)CO)C(=O)c2cc(NS(=O)(=O)c3ccc(F)cc3)ccc2O1 | 53.6%
9 | C[C@@H]1CN([C@H](C)CO)C(=O)c2cc(NS(=O)(=O)c3cn(C)cn3)ccc2O[C@H]1CN(C)S(=O)(=O)c1ccc(Cl)cc1 | 1.32%
10 | C[C@H]1CN([C@@H](C)CO)C(=O)c2cccc(NC(=O)c3ccncc3)c2O[C@H]1CN(C)C | -1.05%
11 | COc1ccccc1NC(=O)N1CCCCN2[C@@H](CO)[C@@H](c3ccc(C#Cc4ccccc4)cc3)[C@@H]2C1 | 109% (active)
12 | C[C@@H]1CCCCO[C@H](CN(C)S(=O)(=O)c2ccccc2)[C@@H](C)CN([C@@H](C)CO)C(=O)c2cc(NS(=O)(=O)c3ccccc3)ccc2O1 | 0.573%
13 | CC(C)NC(=O)Nc1ccc2c(c1)C(=O)N([C@@H](C)CO)C[C@@H](C)[C@H](CN(C)Cc1ccc(Cl)c(Cl)c1)OCCCC[C@H](C)O2 | 38%
14 | COc1ccc(S(=O)(=O)N(C)C[C@H]2OCCCC[C@H](C)Oc3ccc(NS(=O)(=O)c4ccc(F)cc4)cc3C(=O)N([C@@H](C)CO)C[C@@H]2C)cc1 | 75.4% (active)
15 | Cc1cc(-c2n[nH]c(=S)n2/N=C/C(Br)=C/c2ccccc2)n[nH]1 | 94% (active)
16 | COc1ccc(S(=O)(=O)Nc2ccc3c(c2)C(=O)N([C@@H](C)CO)C[C@H](C)[C@H](CN(C)S(=O)(=O)c2ccc(F)cc2)OCCCC[C@@H](C)O3)cc1 | 34%
17 | CN(C[C@@H]1[C@H](c2ccccc2)[C@@H](CO)N1Cc1ccccn1)S(C)(=O)=O | -9.74%
18 | CC(C)NC(=O)Nc1ccc2c(c1)C(=O)N([C@H](C)CO)C[C@H](C)[C@@H](CN(C)Cc1ccc(C(F)(F)F)cc1)OCCCC[C@@H](C)O2 | -13.6% and 26.1%
19 | CC(C)NC(=O)Nc1ccc2c(c1)C(=O)N([C@@H](C)CO)C[C@@H](C)[C@H](CN(C)Cc1ccc(C(=O)O)cc1)O2 | -28.1%
20 | C[C@@H]1CCCCO[C@H](CN(C)C(=O)c2ccccc2)[C@H](C)CN([C@H](C)CO)C(=O)c2cc(N(C)C)ccc2O1 | 12.7%

Row | Structure (SMILES) | inhibition
21 | CCCNC(=O)c1c(Cl)cnn1-c1ccc(C)cc1 | -169%
22 | Cc1ccc(C(=O)C(=S)N2CCOCC2)cc1 | 67.2% (active)
23 | C[C@H](CO)N1C[C@H](C)[C@@H](CN(C)C(=O)Nc2ccnc(N3CCOCC3)c2)OCc2ccccc2-c2ccccc2C1=O | -26.9%
24 | C[C@@H]1CN([C@H](C)CO)C(=O)Cc2cc(NC(=O)Nc3ccc4c(c3)OCO4)ccc2O[C@H]1CN(C)Cc1ccc(C(F)(F)F)cc1 | 13.6%
25 | CNC(=O)C[C@H]1CC[C@@H]2[C@@H](COc3ccc(NC(=O)c4ccc(F)c(F)c4)cc3C(=O)N2C)O1 | -18.3%
26 | CCC(=O)Nc1ccc2c(c1)nc(CCN1CCN(c3ccccn3)CC1)n2C | -3.44%
27 | C[C@H](CO)N1C[C@H](C)[C@H](CN(C)Cc2ccc(C(F)(F)F)cc2)OCCCC[C@H](C)Oc2ccc(NS(=O)(=O)c3ccc(Cl)cc3)cc2C1=O | 19.1%
28 | C[C@@H]1CCCCO[C@@H](CN(C)C(=O)NC2CCCCC2)[C@H](C)CN([C@H](C)CO)C(=O)c2cc(NS(=O)(=O)c3ccc(Cl)cc3)ccc2O1 | 89.7% (active)
29 | C[C@@H]1CN([C@H](C)CO)C(=O)c2cc(C3=CCCCC3)cnc2O[C@@H]1CN(C)C(=O)c1ccc2c(c1)OCO2 | -9.44%
30 | CC1=C(C(=O)OC2CCCCC2)C(c2ccccc2F)NC(=O)N1 (stereo not given) | 23.9%
31 | C[C@@H]1CCCCO[C@@H](CN(C)Cc2ccc(C(=O)O)cc2)[C@H](C)CN([C@H](C)CO)C(=O)c2cc(NS(=O)(=O)c3cccs3)ccc2O1 | 0.438%
32 | COc1ccc(-c2nc3ccc(Br)cn3c2Cc2ccc(C)cc2)cc1OC | -53.2%
33 | O=C1NC(Cc2ccccc2)c2nc3ccc(Br)cc3c(=O)n2-c2cc3ccccc3cc21 (stereo not given) | 34.1%
34 | COc1cc(C2C(C(=O)Nc3ccccc3OC)=C(C)Nc3ncnn32)ccc1O (stereo not given) | 24.6%
35 | C=CC[C@]12C[C@@]3(O[C@H](c4ccc(C(F)(F)F)cc4)N=C3C[C@H](c3ccc(OC)cc3)[C@H]1C)N(C1CCN(Cc3ccccc3)CC1)C2=O | -2.39%
36 | O=C(C1CCC1)N1CCCCN2[C@H](C1)[C@@H](c1ccc(C#CC3CCCC3)cc1)[C@@H]2CO | 36.8%
37 | COc1ccc(C(=O)NNC(=O)c2cc(C)[nH]n2)cc1 | -12.8%
38 | C[C@@H]1CN([C@H](C)CO)C(=O)Cc2cc(NC(=O)C3CC3)ccc2O[C@H]1CN(C)Cc1ccc(Cl)c(Cl)c1 | 11.3%
39 | C[C@@H]1CN([C@@H](C)CO)S(=O)(=O)c2ccc(-c3cccc(C(=O)N(C)C)c3)cc2O[C@@H]1CN(C)C | -0.377%
40 | COCCSc1nnc(NC(=O)CCS(=O)(=O)Cc2ccccc2)s1 | 65.7% (active)

Row | Structure (SMILES) | inhibition
41 | CN(C)C=NC(=O)c1cccn1-c1ncc(C(F)(F)F)cc1Cl | 5.77%
42 | Nc1nc2c(ncn2[C@@H]2O[C@H](C(=O)N[C@H](Cc3ccccc3)C(=O)NCC3CCCCC3)[C@@H](O)[C@H]2O)c(=O)[nH]1 | -4.88%
43 | O=C(C[C@H]1C[C@@H]2c3cc(NC(=O)c4cccnc4)ccc3O[C@@H]2[C@H](CO)O1)NCc1ccccn1 | -7.94%
44 | CO[C@@H]1CC[C@H]2CCOc3c(C#N)cccc3C(=O)N(C)C[C@@H](OC)[C@H](C)C(=O)N(C)C[C@@H]1O2 | -5.56%
45 | Cc1ccc(S(=O)(=O)Nc2ccc3c(c2)C(=O)N([C@@H](C)CO)C[C@@H](C)[C@H](CN(C)Cc2ccc4c(c2)OCO4)OCCCC[C@@H](C)O3)cc1 | -3.85%
46 | C[C@H](CO)N1C[C@H](C)[C@@H](CN(C)Cc2ccc(-c3ccccc3)cc2)Oc2ccc(NC(=O)CCC(F)(F)F)cc2CC1=O | 70.4% (active)
47 | O=C(C[C@H]1CC[C@@H]2[C@H](COC[C@@H](O)CN2Cc2cc(F)cc(F)c2)O1)NC1CCC1 | 4.75%
48 | CC(=O)N(C)C[C@@H]1Oc2cc(-c3cccnc3)ccc2S(=O)(=O)N([C@H](C)CO)C[C@H]1C | -6.51%
49 | CCC(=O)N(C)C[C@@H]1Oc2cc(-c3ccccc3OC)ccc2S(=O)(=O)N([C@H](C)CO)C[C@H]1C | -9.48%
50 | CO[C@H]1CN(C)C(=O)c2ccc(NC(=O)C3CC3)cc2OC[C@@H](C)N(C(=O)CN2CCOCC2)C[C@H]1C | 8.74%
51 | C[C@@H](NC(=O)C[C@H]1C=C[C@@H](NC(=O)CN2CCOCC2)[C@@H](CO)O1)c1ccccc1 | -7.59%
52 | O=C(C[C@@H]1C[C@@H]2c3cc(NC(=O)C4CCOCC4)ccc3O[C@@H]2[C@@H](CO)O1)NC1CCCCC1 | 8.24%
53 | C[C@@H]1CN([C@H](C)CO)C(=O)c2cccc(NC(=O)c3ccncc3)c2O[C@@H]1CN(C)C | -8.91%
54 | C/C=C/c1ccc(C2[C@H]3CNC[C@@H]2N3C(=O)Nc2cc(F)ccc2F)cc1 (stereo not given in full) | -0.3%
55 | CCC(=O)N1[C@@H]2c3ccc(-c4ccc(F)cc4)c(=O)n3C[C@H]1[C@H](CO)[C@H]2C(=O)N(C)C | 7.01%
56 | CCOC(=O)Nc1ccc2c(c1)N(C(=O)CN1CCN3CCCC3C1)c1ccccc1CC2 (stereo not given) | -14.6%
57 | COc1cc(OC)cc(C(=O)N[C@H](C(=O)NNC(=O)c2ccc(Br)cc2)C(C)C)c1 | 18.6%
58 | C/C=C/c1cnc2c(c1)C(=O)N([C@@H](C)CO)C[C@@H](C)[C@@H](CN(C)C(=O)C1CCOCC1)O2 | -0.814%
59 | C=CC[C@H](CC(=O)NCCO)C(=O)N[C@@H](COC(=O)[C@@H](CC=C)Cc1ccc(F)cc1)Cc1c[nH]c2ccccc12 | 8.97%
60 | C[C@@H]1CCCCO[C@H](CN(C)Cc2ccc(Cl)c(Cl)c2)[C@@H](C)CN([C@@H](C)CO)C(=O)c2cc(NC(=O)Nc3ccccc3)ccc2O1 | 93.9% (active)

From PubChem BioAssay AID652154 (Broad Institute, 2013)
